HIF act = HIF pathway transcriptional activation. U2OS HRE-luciferase reporter, luminescence; normalized: DMSO 0%, desferrioxamine 100%. activation, % at 7.5 µM (by protocol). actives 0.32% (n = 300,000);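 active = mean activation of at least 10% of the iron chelator positive control signal, with at least half of replicates also reaching 10%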
SMARCA2 act = SMARCA2 function activation, primary screen | MG213 cells, MMTV-luciferase reporter, dexamethasone, overnight | activation, % at 9.1 µM | actives 1% (n = 370,000); in the data active = activation above about 7.8%;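 also: 0% = vehicle wells and 100% = reference activator wells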
GalR3 antag = blocks the human galanin receptor 3 | O60755 | HEK293 GalR3-CNG cAMP membrane potential fluorescence; galR3 body fused to GalR1 C-terminus | inhibition, % at 3 µM | actives 0.44% (n = 360,000) | AID 651719;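 active = inhibition above the screen-wide average plus 3 SD, cut at about 13% in these data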;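 also: forskolin and galanin both at EC90 stimulate the cells; cAMP rise reported by CNG channel membrane potential dye signal; 0% = forskolin plus galanin with DMSO and 100% = forskolin alone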
Target sequence (O60755 1-299 limits assumed): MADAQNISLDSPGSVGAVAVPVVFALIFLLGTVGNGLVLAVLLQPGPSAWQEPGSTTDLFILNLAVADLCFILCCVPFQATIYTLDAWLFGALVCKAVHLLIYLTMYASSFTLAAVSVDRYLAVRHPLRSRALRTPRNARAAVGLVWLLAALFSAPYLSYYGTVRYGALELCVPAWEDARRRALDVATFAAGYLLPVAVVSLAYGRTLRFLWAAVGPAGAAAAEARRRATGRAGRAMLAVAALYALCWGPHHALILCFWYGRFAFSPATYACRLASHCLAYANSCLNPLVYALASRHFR
Hsp70 activator = transcriptional activators of Hsp70; actives 0.04% (n = 200,000); activation, % at 10 µM; HeLa Hsp70 promoter luciferase reporter, luminescence; scaled: vehicle 0, proteasome-inhibitor control 100%;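 active = activation above the mean across all tested compounds plus 3 SD, cutoff set per campaign, cut at about 5.5% in these data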;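 also: 100% = MG132 at 30 µM as the positive control and 0% = DMSO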
GAA850 FXN act = increases GAA850 frataxin promoter reporter activity; HEK293 lucGAA850 FXN promoter luciferase reporter, 24 h; percent of 10 µM SAHA response; activation, % at 6 µM; actives 0.56% (n = 360,000);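 active = activation above the average of all compounds screened plus 3 SD, cutoff fixed separately per campaign, cut at about 7.5% in these data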;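 also: 0% = DMSO wells and 100% = 10 µM SAHA wells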
GalR3 antag conf = GalR3 (human) antagonism, confirmation. shares compounds with GalR3 antag. HEK293 GalR3 CNG cAMP biosensor, membrane potential fluorescence; galR3 fused to GalR1 carboxy tail; challenged with forskolin and galanin at EC90. inhibition, % at 3 µM. actives 59% (n = 1,600). AID 652245;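 active = inhibition above the primary screen's cutoff, the mean inhibition of all screened compounds plus 3 SD, cut at about 13% in these data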;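 also: 0% = forskolin plus galanin and 100% = forskolin alone with DMSO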
CNG parental = counter-screen for GalR3 antagonists: nonspecific agonists in parental HEK-CNG cells; activation, % at 3 µM; HEK293-CNG parental cells, cAMP membrane potential fluorescence; normalised: DMSO wells 0%, forskolin wells 100%; actives 10% (n = 1,600); shares compounds with GalR3 antag; in the data active = activation above about 1.3%
The depositor's hits bear a star; . = not tested or not shown. The list is not random: actives were taken first. Their share in the collection is about 2.2%.

SMILES	HIF act	SMARCA2 act	GalR3 antag	Hsp70 activator	GAA850 FXN act	GalR3 antag conf	CNG parental
Cc1ccc2c(c1)-c1c(cnn1CC(=O)NCCc1ccccc1F)CO2	.	-3	.	.	.	.	.
C/C(=N\NC(=O)c1c(C)nc2ccccn12)c1ccccc1F	0	4	-10	.	-1	.	.
CC(C)CCn1c(N2CCc3ccccc3C2)nc2c1c(=O)[nH]c(=O)n2C	0	2	15*	0	2	-1	0
O=C(c1ccc(Cl)cc1)N1CCC(Oc2cccnc2)CC1	.	-1	.	.	.	.	.
Cc1cc(Br)c(OCc2ccc(C(=O)N/N=C3\CC4CC=CC34)cc2)c(Br)c1 (stereo not given)	0	2	27*	0	2	46*	0
CCOC(=O)C1=C(C)NC2=C(C(=O)CC(C)(C)C2)C1c1ccc(O)c(OCC)c1 (stereo not given)	.	-4	22*	.	-1	29*	0
C=CCN1C(=O)N/C(=C/c2ccc(N3CCOCC3)o2)C1=O	0	6	-1	2	.	.	.
CCOc1ccc(-c2c[n+]3c(n2-c2ccccc2)CCCCC3)cc1	0	-8	56*	0	-1	71*	0
COCC(=O)Nc1ccc2c(c1)C(=O)N(C)[C@@H]1CC[C@@H](CC(=O)OC)O[C@H]1CO2	.	-1	.	.	.	.	.
COCCCn1c(=O)c2sccc2n2c(CCCC(=O)NCC3CCCO3)nnc12 (stereo not given)	-1	-3	14*	.	-1	9	0
COC(=O)c1ccc(NC(=O)c2ccc(NS(=O)(=O)c3cccc4cccnc34)cc2)cc1	0	.	.	.	-2	.	.
CC(C)Oc1cccc(C(=O)C2CCCN(Cc3cnc(N4CCOCC4)s3)C2)c1 (stereo not given)	0	-5	40*	0	0	30*	0
CCN(C[C@H]1N[C@@](CC)(C(=O)OC)[C@H]2C(=O)N(Cc3ccccc3)C(=O)[C@@H]12)C(=O)COC	.	-3	-5	.	-2	.	.
CCN=C1S/C(=C\c2cc(OCC)c(O)cc2Br)C(=O)N1CC	1	0	16*	0	6	21*	0
COC(=O)c1cc(NC(=O)NC2CCCCN(Cc3ccc(Cl)cc3)C2=O)cc(C(=O)OC)c1 (stereo not given)	.	5	.	.	.	.	.
CCOC1=C2[C@@H](CN(S(=O)(=O)c3ccc(C)cc3)[C@H]2c2cccc3ccccc23)[C@H]2C(=O)N(c3ccccc3)C(=O)[C@H]2C1	.	1	-7	.	.	.	.
COC(=O)[C@]12C[C@H](CC(=O)N3CCN(C(=O)C4CC4)CC3)C(=O)N(Cc3ccc4c(c3)OCO4)C1=C[C@H](C(C)C)O[C@@H]2C1CC1	.	-1	.	.	.	.	.
O=C(CSc1nnc(-c2ccco2)c(-c2ccco2)n1)c1ccccc1	0	4	13*	0	2	2	0
CCCNC(=O)c1ccccc1NC(=O)c1ccccc1N(C)S(C)(=O)=O	0	2	-4	0	0	.	.
COc1ccc(Oc2cc(Cl)nc(N)n2)cc1	1	1	-3	0	0	.	.
Cn1c(CNc2nc3ccccc3n2C)nc2ccccc21	4	0	15*	0	0	0	0
CS(=O)(=O)c1cccc(C(=O)OCC(=O)c2ccc3c(c2)OCCO3)c1	.	4	-3	.	0	.	.
O=C(NC(Nc1nc2ccc([N+](=O)[O-])cc2s1)(C(F)(F)F)C(F)(F)F)c1cccnc1	1	-11	52*	0	-12	85*	1
Cc1ccccc1OCC(=O)N1CCCc2ccccc21	1	2	-5	0	3	.	.
Cc1ccc(Oc2ccc(OCC(=O)Nc3ccncc3)cc2)cc1	.	-8	105*	.	-11	109*	-1
O=C(NCCc1ccccc1)OCc1cn(Cc2ccccc2F)nn1	.	-1	.	.	.	.	.
COP(N)(=O)C(CC(C)C)NC(=O)OCc1ccccc1 (stereo not given)	.	0	.	.	.	.	.
Cc1cc(C)n2nc(SCc3cccc(S(=O)(=O)N(C)C)c3)nc2n1	3	-3	-8	.	0	.	.
